The list is not random: actives were taken first. Their share in the collection is about 3.8%.
FGF22 binding: shifts melting point of recombinant human FGF22. recombinant FGF22 thermal shift, SYPRO orange fluorescence; percent of sucrose octasulfate shift, DMSO zero. activity (Tm shift, normalised), % at 9.99 µM. 340,000 compounds, 1.5% hits. AID 651658;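 active = mean Tm shift, scaled 0 neutral to 100 positive control, at about 1.3% or above, every replicate too, limit read from the data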
Target sequence (Q9HCT0 whole entry, looked up): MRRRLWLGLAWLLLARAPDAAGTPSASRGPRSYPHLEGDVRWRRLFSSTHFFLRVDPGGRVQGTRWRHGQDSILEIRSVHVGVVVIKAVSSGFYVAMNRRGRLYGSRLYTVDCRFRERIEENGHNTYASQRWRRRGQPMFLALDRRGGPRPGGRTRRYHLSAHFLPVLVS
ADAM17 inh: ADAM17 inhibition, QFRET primary screen | P78536 | recombinant ADAM17, EDANS/DABCYL FRET peptide cleavage | inhibition, % at 6.95 µM | 370,000 compounds, 0.83% hits | AID 720648;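 active = inhibition above the mean of compounds lying between control limits plus 3 SD, set per campaign, cut at about 8.5% in these data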
ADAM10 inh: ADAM10 inhibition, QFRET primary screen; inhibition, % at 7 µM; recombinant ADAM10, EDANS/DABCYL FRET peptide cleavage, 3 h; AID 720582; 370,000 compounds, 0.62% hits; O14672;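 active = inhibition above a per-campaign cutoff equal to the mean of compounds falling between control-based bounds plus 3 SD, cut at about 20% in these data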
Target sequence (O14672 214-748 limits assumed): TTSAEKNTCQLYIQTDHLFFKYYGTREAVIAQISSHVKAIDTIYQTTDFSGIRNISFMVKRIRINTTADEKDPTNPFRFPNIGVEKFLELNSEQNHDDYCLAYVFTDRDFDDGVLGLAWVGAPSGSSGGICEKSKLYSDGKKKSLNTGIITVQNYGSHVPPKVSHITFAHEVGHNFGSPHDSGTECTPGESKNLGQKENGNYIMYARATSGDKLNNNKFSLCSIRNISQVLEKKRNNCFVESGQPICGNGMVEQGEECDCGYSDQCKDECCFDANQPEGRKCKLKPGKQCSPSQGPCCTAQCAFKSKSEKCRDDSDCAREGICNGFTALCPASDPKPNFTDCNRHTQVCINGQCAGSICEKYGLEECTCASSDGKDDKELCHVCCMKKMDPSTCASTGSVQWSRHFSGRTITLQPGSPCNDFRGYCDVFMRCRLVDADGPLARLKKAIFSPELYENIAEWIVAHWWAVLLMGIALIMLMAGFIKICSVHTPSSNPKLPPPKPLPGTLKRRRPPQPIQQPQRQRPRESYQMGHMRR
rRNA inh HTS: inhibits bacterial ribosomal RNA function over humanized ribosomes; GFP signal change (wild-type ribosome), % (test concentration not listed); E. coli WT GFP vs humanized-ribosome RFP mutants, fluorescence, 24 h; active compounds read low; DMSO median 0, no signal -100; 350,000 compounds, 1.6% hits;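 active = significant combined selectivity score with lowered wild-type GFP, culture density cut under 30%, mutant RFP and density less affected; inactive = any of these conditions unmet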
KLK7 zymogen act: proKLK7 (human) activation, primary screen. activation, % at 7 µM. P49862. purified proKLK7, EDANS-DABCYL substrate fluorescence; 100% is mature enzyme control, 0% vehicle. 370,000 compounds, 0.9% hits;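 active = activation above the mean of all tested compounds plus 3 SD, computed per campaign excluding outliers beyond control limits, cut at about 13% in these data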
Of the large screens only hits and unclear results are named; the others gave an inactive call.

C[C@@H]1CN([C@H](C)CO)S(=O)(=O)c2ccc(C#CC3CC3)cc2O[C@H]1CN(C)C(=O)C1CCC1	none (no result: ADAM17 inh, ADAM10 inh, KLK7 zymogen act)
CO[C@@H]1CN(C)C(=O)c2cc(NS(=O)(=O)c3cccc(C)c3)ccc2OC[C@@H](C)N(C(=O)Cc2cccnc2)C[C@H]1C	none (no result: ADAM17 inh, ADAM10 inh, KLK7 zymogen act)
C[C@@]12C(=O)N(c3ccc(Br)cc3)C(=O)N1[C@@H]1c3ccccc3OC[C@@H]1[C@H]2c1ccccc1	FGF22 binding 1.5
CCc1ccc(NC(=S)Nc2ccc3cn[nH]c3c2)cc1	rRNA inh HTS -21.3
Nc1cccc(-c2cn3cccnc3n2)c1	FGF22 binding 42.9
C[C@@H]1CCCCO[C@@H](CN(C)S(=O)(=O)c2cn(C)cn2)[C@H](C)CN([C@@H](C)CO)C(=O)c2cc(NS(=O)(=O)c3cn(C)cn3)ccc2O1	none (no result: ADAM17 inh, ADAM10 inh, KLK7 zymogen act)
CCOc1ccccc1NC(=O)c1cc(S(=O)(=O)NCc2ccco2)ccc1F	none
O=C(Nc1ccc(NC(=O)c2cccs2)c(Cl)c1)c1ccco1	rRNA inh HTS -27.1
CN1C(=O)c2cc(NC(=O)Nc3ccccc3F)ccc2OC[C@H]2O[C@H](CC(=O)NCc3ccc(-c4ccccc4)cc3)CC[C@@H]21	none (no result: ADAM17 inh, ADAM10 inh, KLK7 zymogen act)
COc1ccc(CNC(=O)C[C@H]2C[C@H](C(=O)N3CCCCC3)[C@@]3(C)c4[nH]c5cc(-c6ccco6)ccc5c4CCN3C2=O)cc1OC	KLK7 zymogen act 68
CCN(CC)C1=CC(=[N+]2CCCC2)CC(C)(C)C1	none (no result: FGF22 binding, rRNA inh HTS)
CC1Cc2ccccc2N1C(=O)c1ccc(N2CCCCC2)c([N+](=O)[O-])c1 (centres undefined)	rRNA inh HTS -30
O=C(NC(=S)N1CCc2ccccc21)c1ccc(Br)o1	rRNA inh HTS -42 (no result: FGF22 binding)
CCOC(=O)c1c2ccc(OCC(=O)N/N=C/c3ccc(C)cc3)cc2n2ccccc12	none (no result: FGF22 binding, rRNA inh HTS)
Cc1ccc(S(=O)(=O)N(C)C[C@H]2Oc3cc(C#Cc4ccncc4)ccc3S(=O)(=O)N([C@@H](C)CO)C[C@H]2C)cc1	none (no result: ADAM17 inh, ADAM10 inh, rRNA inh HTS, KLK7 zymogen act)
C[C@@H](NC(=O)C[C@H]1CC[C@@H](NC(=O)c2cccnc2)[C@@H](CO)O1)c1ccccc1	none (no result: ADAM17 inh, ADAM10 inh, KLK7 zymogen act)
COc1ccccc1CN(C)C[C@H]1OCc2ccccc2-c2c(n(C)c3ccccc23)C(=O)N([C@H](C)CO)C[C@@H]1C	none (no result: FGF22 binding, ADAM17 inh, ADAM10 inh, KLK7 zymogen act)
CCCNC(=O)C[C@@H]1C[C@@H]2c3cc(NC(=O)CC4CC4)ccc3O[C@@H]2[C@@H](CO)O1	none (no result: ADAM17 inh, ADAM10 inh, KLK7 zymogen act)
Cc1ccc(C(=O)Oc2cccc(-n3cnnn3)c2)cc1	none
CC(C)C[C@H]1CNC(=O)C(=O)N1C[C@@H]1CCCN1C[C@H](Cc1ccc(O)cc1)N1C[C@H](Cc2ccccc2)N(CC2CCCCC2)C(=O)C1=O	rRNA inh HTS -29
O=C(Cn1ccccc1=S)c1ccc(Cl)c(Cl)c1	rRNA inh HTS -34
COc1ccccc1-c1ccc([C@@H]2[C@@H](C#N)N(C(=O)C3CC3)[C@@H]2CO)cc1	none (no result: ADAM17 inh, ADAM10 inh, KLK7 zymogen act)
COc1ccccc1NC(=O)N[C@H]1CC[C@H](CCNS(=O)(=O)c2ccc(C)cc2)O[C@@H]1CO	none (no result: FGF22 binding, ADAM17 inh, ADAM10 inh, KLK7 zymogen act)
CCOc1ccc(C(=O)NCC(=O)OCC(=O)Nc2cccc(S(=O)(=O)N3CCCC3)c2)cc1	none
CC1CC2(C)Oc3ccccc3CC2C(C)C1CNCCCN(C)C (centres undefined)	FGF22 binding 43.0
COc1ccc2c3c(n(C)c2c1)[C@H](CO)N(C(=O)c1ccncc1)CC31CCN(C)CC1	none (no result: FGF22 binding, ADAM17 inh, ADAM10 inh, KLK7 zymogen act)
COCC(=O)Nc1ccc2c(c1)OC[C@@H](C)N(CCC(F)(F)F)C[C@H](C)[C@H](OC)CN(C)C2=O	none (no result: FGF22 binding, ADAM17 inh, ADAM10 inh, KLK7 zymogen act)
C[C@H]1CN([C@@H](C)CO)C(=O)c2c(c3ccccc3n2C)-c2ccccc2CO[C@H]1CN(C)Cc1ccc(Oc2ccccc2)cc1	FGF22 binding 1.3 (no result: ADAM17 inh, ADAM10 inh, KLK7 zymogen act)
O=[N+]([O-])c1cccc(C(=Nc2ccccc2Cl)NO)c1	none (no result: FGF22 binding, rRNA inh HTS)
COc1cccc(-c2nnc(SC(C(=O)c3c[nH]c4ccccc34)c3ccccc3)n2C)c1 (centres undefined)	FGF22 binding 43
Cc1cccc(S(=O)(=O)N2C[C@@H]3N[C@H](C2)C3c2ccc(-c3cccc(C#N)c3)cc2)c1 (some centres undefined)	none (no result: FGF22 binding, ADAM17 inh, ADAM10 inh, KLK7 zymogen act)
COc1ccccc1CNC(=O)C1CC(c2cccc([N+](=O)[O-])c2)=NO1 (centres undefined)	none
COc1ccc(NC(=O)O/N=C/c2ccccc2Cl)cc1	rRNA inh HTS -13
Cc1ccc(CNC(=O)C2CSC3(C)CCC(=O)N23)cc1 (centres undefined)	FGF22 binding 42.9
COc1ccc(-c2c(C)n([O-])c3c([n+]2=O)CCCCC3)cc1OC	FGF22 binding 43.2
O=C(CC1C(=O)NCCN1C(=O)Nc1ccccc1)Nc1cc(Cl)ccc1Cl (centres undefined)	rRNA inh HTS -25
C[C@H]1CN([C@@H](C)CO)C(=O)c2cc(NC(=O)CCCN(C)C)ccc2O[C@@H]1CN(C)C(=O)NC1CCCCC1	none (no result: FGF22 binding, ADAM17 inh, ADAM10 inh, KLK7 zymogen act)
CC(=O)Nc1cccc(-c2ccnc3c2CC(C(=O)Nc2ccc4c(c2)OCO4)O3)c1 (centres undefined)	rRNA inh HTS -21.9
C[C@@H]1CN([C@@H](C)CO)C(=O)Cc2cc(NS(C)(=O)=O)ccc2O[C@@H]1CN(C)C(=O)NC1CCCCC1	none (no result: ADAM17 inh, ADAM10 inh, KLK7 zymogen act)
Cc1ccc(-n2cc(-c3ccccc3)c3c(N4CCOCC4)ncnc32)cc1	FGF22 binding 43
CCN1CCN(c2c(Cl)cccc2NC(=O)c2ccc([N+](=O)[O-])o2)CC1	rRNA inh HTS -17.4
O=C(N[C@H]1CC[C@@H](CCn2cc(-c3ccccc3)nn2)O[C@@H]1CO)c1cnccn1	none (no result: ADAM17 inh, ADAM10 inh, KLK7 zymogen act)
CSc1ccccc1OCc1cc(C(=O)N2CCC(c3ccncc3)CC2)no1	rRNA inh HTS -41
COCC(=O)N1CC(=O)N2[C@H](CO)[C@H](c3ccc(-c4ccccc4F)cc3)[C@@H]2C1	none (no result: ADAM17 inh, ADAM10 inh, KLK7 zymogen act)
COc1cccc(/C=C/C(=O)OCC(=O)c2ccc3c(c2)NC(=O)CO3)c1OC	rRNA inh HTS -20
O=C(O)c1ccc(-n2[nH]c3c(c2=O)CCCC3)cc1	FGF22 binding 43
CC1(C)Cc2c(sc(NC(=O)c3ccc(C(=O)c4ccccc4)cc3)c2C(N)=O)C(C)(C)N1	none
COc1ccc(NC(=O)Nc2ccc3c(c2)C(=O)N([C@@H](C)CO)C[C@@H](C)[C@H](CN(C)S(=O)(=O)c2ccc(C)cc2)OCCCC[C@@H](C)O3)cc1	none (no result: ADAM17 inh, ADAM10 inh, KLK7 zymogen act)
Cn1c(=O)c(-c2cc(=O)[nH][nH]2)c(O)c2ccccc21	rRNA inh HTS -34.1
CC1C(=O)N(Cc2cn(CCC3OCCCO3)nn2)CCS(=O)(=O)N1Cc1ccc(-c2ccc(Cl)cc2)cc1 (centres undefined)	FGF22 binding 44.2
Cc1cc(=O)[nH]c(N/N=C/CCc2ccccc2)n1	rRNA inh HTS -27
CCCCn1c(CCNC(=O)c2cccs2)nc2ccccc21	none (no result: FGF22 binding, rRNA inh HTS)
Cc1noc(C)c1C(=O)N(C)C[C@@H]1OCc2ccccc2-c2ccccc2C(=O)N([C@H](C)CO)C[C@H]1C	none (no result: ADAM17 inh, ADAM10 inh, KLK7 zymogen act)

Screening results (PubChem)
